Test results published in PubChem BioAssay (NCATS).
Where “and” joins values, the source holds several entries; their conditions need not be identical. Equal entries are not always repeated. Inconclusive results are not listed. Calls of active or inactive are those of the source. Unless noted, calls come from the whole dose curve; as a rule, active = well fitted inhibition curve with a large enough effect; inconclusive = small, poorly fitted or top-dose-only effect; inactive = flat fitted curve, though single readings scatter.

What was measured:
[1] = Drug repurposing screens with cells derived from glioblastoma tumor samples (AID 1345199); conditions: GBM patient neurospheres viability, ATP luminescence, 48 h; note: nearly all actives have a fitted effect of over 40% in size; note: potency is the fitted concentration of half-maximal effect; for activity, negative = cell killing: % is set by controls: 0 for no effect and ±100 for the full control effect
Summary of the method: (§1)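 Primary testing used CD133+ neurospheres from four GBM patients, seven concentrations, 48 h exposure and ATP-based viability; confirmation added three slower-growing patient lines.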

astro = control astrocytes; assay: as above; conditions: viability, ATP luminescence, 48 h; series mostly up to 45.9 µM
Summary of the method: as §1

[2] = target: Nuclear receptor subfamily 1 group I member 2 (Rattus norvegicus) (UniProt Q9R1A7); assay: qHTS assay for small molecule activators of the rat pregnane X receptor (rPXR) signaling pathway (AID 651751; call rule not given here; note: 0% is about no effect); conditions: rPXR reporter cells, luciferase (One-Glo), 24 h
Sequence of Nuclear receptor subfamily 1 group I member 2 (Rattus norvegicus) (Q9R1A7 whole entry, looked up): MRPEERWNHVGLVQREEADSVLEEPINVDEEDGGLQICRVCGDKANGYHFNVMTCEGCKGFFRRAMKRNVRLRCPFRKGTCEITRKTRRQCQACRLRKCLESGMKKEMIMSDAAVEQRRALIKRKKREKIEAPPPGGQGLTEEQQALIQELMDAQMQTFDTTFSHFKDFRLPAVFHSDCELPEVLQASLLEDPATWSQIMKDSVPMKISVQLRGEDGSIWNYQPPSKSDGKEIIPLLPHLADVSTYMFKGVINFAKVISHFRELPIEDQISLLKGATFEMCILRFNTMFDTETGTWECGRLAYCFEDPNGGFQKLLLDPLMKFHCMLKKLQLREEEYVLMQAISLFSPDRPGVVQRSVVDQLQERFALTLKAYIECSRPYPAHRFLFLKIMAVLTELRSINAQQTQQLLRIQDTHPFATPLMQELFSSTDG

[3] = qHTS assay for small molecule activators of the human pregnane X receptor (PXR) signaling pathway (AID 720659; call rule not given here; note: 0% is about no effect); conditions: DPX-2 HepG2 CYP3A4-luciferase, 24 h; series mostly up to 92.3 µM
[4] = at 45.9 µM (top of the series), tumour line B
[5] = at 45.9 µM (top of the series), tumour line D
[6] = at 46.1 µM (top of the series), tumour line C
[7] = at 46 µM (top of the series), tumour line A

CC(C)CCCCCCc1ccc(O)cc1
active: Potency ([1]; tumour line A) 22.4 µM
inactive: activity, negative = cell killing [1, 4] -21.6% | activity, negative = cell killing [1, 5] -27.3% | activity, negative = cell killing [1, 6] -24.2% | Potency (astro) | max response [2] -1.23%

OB(O)O
inactive: activity, negative = cell killing [1, 4] -12.9% | activity, negative = cell killing [1, 5] -13.8% | activity, negative = cell killing [1, 7] -26.5% | activity, negative = cell killing [1, 6] 5.29% | Potency (astro) | max response [2] 1.69% and 5.36% | outcome [3]

Cc1ncc[nH]1
inactive: activity, negative = cell killing [1, 4] -1% | activity, negative = cell killing [1, 5] -14.2% | activity, negative = cell killing [1, 7] -4.28% | activity, negative = cell killing [1, 6] -3.58% | Potency (astro) | max response [2] 1.58% | outcome [3]

CCCCC
inactive: activity, negative = cell killing [1, 4] -6.65% | activity, negative = cell killing [1, 5] -7.88% | activity, negative = cell killing [1, 7] -21.1% | activity, negative = cell killing [1, 6] 22.7% | Potency (astro) | max response [2] -1.73% | outcome [3]

CCc1ncnc2cc(OC)c(OC)cc12
inactive: activity, negative = cell killing [1, 4] -18.2% | activity, negative = cell killing [1, 5] -1.42% | activity, negative = cell killing [1, 6] -14.3% | Potency (astro)

C[Si](C)(C)O[Si](C)(C)C
inactive: activity, negative = cell killing [1, 4] -9.61% | activity, negative = cell killing [1, 5] -4.16% | activity, negative = cell killing [1, 7] -2.42% | activity, negative = cell killing [1, 6] -22.1% | Potency (astro) | max response [2] -0.472% | outcome [3]

C[C@H](CCC(=O)O)[C@H]1CC[C@H]2[C@@H]3[C@H](O)C[C@@H]4C[C@H](O)CC[C@]4(C)[C@H]3C[C@H](O)[C@]12C
inactive: activity, negative = cell killing [1, 4] -1.15% | activity, negative = cell killing [1, 5] 1.82% | activity, negative = cell killing [1, 7] -16.5% | activity, negative = cell killing [1, 6] -12.6% | Potency (astro) | max response [2] -1% | outcome [3]

O=C(O)[C@H]1C(=CCO)O[C@H]2CC(=O)N12
inactive: activity, negative = cell killing [1, 4] -8.67% | activity, negative = cell killing [1, 5] -21.6% | activity, negative = cell killing [1, 7] -18.4% | activity, negative = cell killing [1, 6] -12.5% | Potency (astro)

O=C(O)COc1ccc(CCNS(=O)(=O)c2ccccc2)s1
inactive: activity, negative = cell killing [1, 4] -8.15% | activity, negative = cell killing [1, 5] -13.5% | activity, negative = cell killing [1, 6] -21.9% | Potency (astro)

CC[C@H]1OC(=O)[C@H](C)[C@@H](O[C@H]2C[C@@](C)(OC)[C@@H](O)[C@H](C)O2)[C@H](C)[C@@H](O[C@@H]2O[C@H](C)C[C@H](N(C)C)[C@H]2O)[C@](C)(O)C[C@@H](C)CN(C)[C@H](C)[C@@H](O)[C@]1(C)O
inactive: activity, negative = cell killing [1, 4] -13.7% | activity, negative = cell killing [1, 5] -25.4% | activity, negative = cell killing [1, 6] -5.95% | Potency (astro) | max response [2] -1.6% | outcome [3]
active: Potency ([1]; tumour line A) 5.01 µM

C=C(C)C1CC=C(C)CC1 (configuration not stated)
inactive: activity, negative = cell killing [1, 4] -13.3% | activity, negative = cell killing [1, 5] -4.33% | activity, negative = cell killing [1, 7] -25% | activity, negative = cell killing [1, 6] -2.45% | Potency (astro) | max response [2] 7.4% and -2.46%

CO
inactive: activity, negative = cell killing [1, 4] -8.56% | activity, negative = cell killing [1, 5] -4.99% | activity, negative = cell killing [1, 7] -10.2% | activity, negative = cell killing [1, 6] -11.6% | Potency (astro) | max response [2] 4.07% | outcome [3]

CC(C)CCC[C@@H](C)[C@H]1CC[C@H]2[C@@H]3CC=C4C[C@@H](O)CC[C@]4(C)[C@H]3CC[C@]12C
inactive: activity, negative = cell killing [1, 4] -9.94% | activity, negative = cell killing [1, 5] -4.88% | activity, negative = cell killing [1, 7] -8.25% | activity, negative = cell killing [1, 6] 1.16% | Potency (astro) | max response [2] -2.23% | outcome [3]

CCCCCCOC(=O)c1cccnc1
inactive: activity, negative = cell killing [1, 4] 14.4% | activity, negative = cell killing [1, 5] 7.42% | activity, negative = cell killing [1, 7] -5.32% | activity, negative = cell killing [1, 6] 1.85% | Potency (astro)

C[N+]1(C)[C@@H]2CC(OC(=O)C(O)(c3cccs3)c3cccs3)C[C@H]1[C@@H]1O[C@@H]12 (some centres not stated)
inactive: activity, negative = cell killing [1, 4] -12.3% | activity, negative = cell killing [1, 5] 0.442% | activity, negative = cell killing [1, 7] -24.6% | activity, negative = cell killing [1, 6] -20.7% | Potency (astro)

CC1=CCC2CC1C2(C)C (configuration not stated)
inactive: activity, negative = cell killing [1, 4] -2.1% | activity, negative = cell killing [1, 5] 2.05% | activity, negative = cell killing [1, 7] -19.4% | activity, negative = cell killing [1, 6] 11.1% | Potency (astro) | max response [2] 1.07% | outcome [3]

COC(=O)c1ccccc1O
inactive: activity, negative = cell killing [1, 4] -5.99% | activity, negative = cell killing [1, 5] -6.33% | activity, negative = cell killing [1, 7] -21.5% | activity, negative = cell killing [1, 6] 12.1% | Potency (astro) | max response [2] -2.2% and 1.51%

NC(N)=O
inactive: activity, negative = cell killing [1, 4] -9.26% | activity, negative = cell killing [1, 5] -11.1% | activity, negative = cell killing [1, 7] -23.3% | activity, negative = cell killing [1, 6] 7.05% | Potency (astro) | max response [2] 3.1% | outcome [3]

CCOC(C)OCC
inactive: activity, negative = cell killing [1, 4] -4.71% | activity, negative = cell killing [1, 5] -10.7% | activity, negative = cell killing [1, 7] -12.1% | activity, negative = cell killing [1, 6] -14.4% | Potency (astro) | max response [2] 0.058% | outcome [3]

O=P(O)(O)O
inactive: activity, negative = cell killing [1, 4] 9.14% | activity, negative = cell killing [1, 5] -2.27% | activity, negative = cell killing [1, 7] -6.51% | activity, negative = cell killing [1, 6] 0.794% | Potency (astro) | max response [2] -0.433% | outcome [3]

OCC(O)CO
inactive: activity, negative = cell killing [1, 4] -10.1% | activity, negative = cell killing [1, 5] -10.7% | activity, negative = cell killing [1, 7] -18.9% | activity, negative = cell killing [1, 6] 6.43% | Potency (astro) | max response [2] -2.39% and -3.75% | outcome [3]
